# Assay results reported in ChEMBL document CHEMBL4513216, “Probing the Open Global Health Chemical Diversity Library for Multistage-Active Starting Points for Next-Generation Antimalarials” (ACS Infect Dis, 2020).
# In all, about 69,000 compounds went through this assay and about 8,600 (12%) showed an effect of 50% or more. Only a selection was taken, and strong results are over-represented in it overall.
# Tested on: Plasmodium berghei
# Test: Screen against P. berghei liver stage (PbLuc), transformed with Luciferase, at 10uM
# Type: functional, HepG2
# Conditions: tested at 10 uM
row,Compound,INHIBITION [%]
1,COc1cc2nc3n(c(=O)c2cc1OC)CCN(C(C)=O)CC3,21
2,COCC(=O)N1C[C@H](N(C)Cc2cncnc2)[C@H]2OCCC[C@H]21,64.7
3,CNS(=O)(=O)c1ccc(CN2CCCN(Cc3ccncc3)CC2)cc1,55.7
4,CSCCC(C)(O)CNS(=O)(=O)Cc1cccc(C)c1 (centres undefined),17
5,NC(=O)N1CCC2(CCN(Cc3ccccn3)C2=O)C1 (centres undefined),24.5
6,O=C(C1CC(=O)N(c2n[nH]c3cc(Br)ccc23)C1)N1CCCC1 (centres undefined),-19.4
7,NC(=O)NC(=O)C(c1ccccc1)N1CCN(Cc2ccccc2)CC1 (centres undefined),24
8,CC(=O)N1CCCN(C(=O)CN(C)c2ccc(Cl)cn2)CC1,22.8
9,CCc1nc(N2CCC3(CC2)[C@H](O)C[C@@H]3O)ncc1C,-50.8
10,CN(C)c1ncc(C(=O)N2C[C@H]3CC(Oc4ccccc4)C[C@H]3C2)cn1 (some centres undefined),2.35
11,CN(C)c1nc2c(c(N(C)Cc3n[nH]c4c3CCCCC4)n1)CCNC2,26.8
12,CCOC(=O)NCCC(=O)NC(C)(C)c1ccc2c(c1)OCCO2,-15.7
13,COC(=O)CCn1ccc(=O)c2ccccc21,20.9
14,CC(C)CC1SCC(=O)Nc2c1cnn2C1CCCC1 (centres undefined),-37.2
15,COc1cccc(CNCc2ccc(F)cc2Cl)c1O,-38
16,CCn1c(=NC(=O)CSCC(=O)Nc2nccs2)sc2ccccc21,88.1
17,O=C(Cc1ccccn1)N1CCN(CC2CC2)c2ncccc2C1,24.5
18,O=C(Nc1cc(C(F)(F)F)c[nH]c1=O)N1CCOCC1,-31.8
19,COC(=O)c1sc2cccc(F)c2c1CNC(=O)C1CC1,34.6
20,CN1CCN([C@H]2CCN(C(=O)c3cc(Cl)cn3C)C[C@H]2CCCO)CC1,64.3
21,CCOc1ccnc(N2CCN(C(=O)c3cccnc3)CC2)n1,15.5
22,Cc1noc(C)c1-c1cccc(CC2CCN(C(=O)c3cc[nH]n3)C2)n1 (centres undefined),46.1
23,Cc1noc(C)c1C(=O)N1CCCC(c2c(C)c(=O)nc3n2CCC3)C1 (centres undefined),55.6
24,COCCN1CCC(CN(C)c2nc3c(s2)c(C)nn3C)CC1,64.4
25,Cn1ncc2c(N3CCCN4CCC[C@H]4C3)nc(C(C)(C)C)nc21,31.6
26,Cc1ccc(Nc2nccc(C3CN(C(C)C)C3)n2)nc1,61.7
27,O=C(CC1C=CCC1)Nc1ncn(CC(=O)N2CCCCCC2)n1 (centres undefined),50.6

row,Compound,INHIBITION [%]
1,CC(CS(C)(=O)=O)N(C(=O)CCc1ccc(Cl)s1)C1CC1 (centres undefined),31.5
2,CN(C)C(=O)CN1CCC2(CCCN(c3ncc(F)cn3)C2)C1=O (centres undefined),11.3
3,c1ccc(-c2nc(CN3CCOC(Cn4cccn4)C3)cs2)cc1 (centres undefined),-6.04
4,CN(Cc1cnn(C)c1)CC(O)c1ccc2c(c1)OCCCO2 (centres undefined),18.8
5,CC(=O)N(C)Cc1cncc(C2CCCN2C2CCOCC2)n1 (centres undefined),15.925
6,CNC(=O)[C@H]1C[C@H]2OCC[C@H]2N(CCOc2ccc(Cl)cc2)C1,-52.3
7,CC(=O)c1ccc(NC(=O)NCc2cccc(N(C)C)n2)cc1C,62.1
8,CC(C)NC1CCc2c(ccc(=O)n2CC2CC2)C1 (centres undefined),47.4
9,CCOc1ccc(Cl)cc1CCNC(=O)c1ccc(=O)n(C)c1,-10.8
10,Cc1cnc(C(=O)NCC2CCOc3ccccc3C2)cn1 (centres undefined),24.4
11,O=C(c1ccc2nccnc2c1)N1CCN(CCO)[C@@H]2CS(=O)(=O)C[C@@H]21,41.5
12,CCN(Cc1ccoc1)C(=O)c1ccc(C)c(S(N)(=O)=O)c1,-2.97
13,COCCO[C@H]1CCN(C(=O)C2CCOCC2)[C@H]1Cc1ccncc1,26.7
14,Cc1cnn(CCNCC(=O)Nc2ccc(Br)cn2)c1,-37.7
15,CC(C)CN1CCCC2(CCN(c3ccccn3)C2)C1 (centres undefined),21.7
16,CC(=O)NCC(=O)N1CCN(CC2CC2)c2ncccc2C1,27.9
17,COc1ccc(CN2C[C@@H]3OCCN(CCN(C)C)[C@@H]3C2)cc1,26.4
18,Cc1ccc(C(=O)N2CCO[C@H]3[C@H](OCc4ccccn4)CC[C@@H]32)o1,-31.3
19,c1cn(-c2cnc(C3CCCNC3)cn2)cn1 (centres undefined),24.4
20,Cc1ccccc1NC(=O)N1CCN(Cc2noc(C3CC3)n2)CC1,58.5
21,CC(C)c1nc(C2CCCN(C(=O)Cn3ccccc3=O)C2)no1 (centres undefined),-7.31
22,COc1ccc(CN2CCC3(CCCN(c4ncc(F)cn4)C3)C2)cc1 (centres undefined),74.2
23,O=C1NCCN1C1CCN(Cc2coc(-c3ccccc3)n2)CC1,33.3
24,CC(=O)c1cc(Br)cc(F)c1OCC(=O)NC(C)C,56.9
25,O=C(CCc1ccccn1)N1CCCN(C(=O)CC2CCCC2)CC1,21.5
26,Cc1ccoc1C(=O)N(CCN(C)C)Cc1ccccn1,-31.4
27,C[C@@H]1CN(Cc2cc3ccccc3n2C)CC[C@@]1(O)C1CC1,8.7
